Data taken from PubChem BioAssay (NCI).
This is part of a sample that, as a whole, favours compounds with a hit. Of some 83,000 tested, about 20% had one in any assay.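 Single-concentration screen, 48 h exposure, 96-well plates. Endpoint: percent growth. Below 10 = active.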 Activity calls are given as the source filed them.

Assays:
Assay in all cases: NCI-60 one-dose screen, 48 h (100 = growth as untreated, 0 = no growth, -100 = all killed)
Settings in all cases: 10 µM unless noted
SK-MEL-2 melanoma = system: SK-MEL-2 melanoma
EKVX NSCLC = system: EKVX NSCLC
SN12C renal = system: SN12C renal
UO-31 renal = system: UO-31 renal
TK-10 renal = system: TK-10 renal
ACHN renal = system: ACHN renal
CAKI-1 renal = system: CAKI-1 renal
A498 renal = system: A498 renal
CCRF-CEM leukemia = system: CCRF-CEM leukemia
MOLT-4 leukemia = system: MOLT-4 leukemia
SR leukemia = system: SR leukemia
RPMI-8226 leukemia = system: RPMI-8226 leukemia
OVCAR-8 ovarian = system: OVCAR-8 ovarian
OVCAR-5 ovarian = system: OVCAR-5 ovarian
OVCAR-4 ovarian = system: OVCAR-4 ovarian
SK-OV-3 ovarian = system: SK-OV-3 ovarian
IGROV1 ovarian = system: IGROV1 ovarian
OVCAR-3 ovarian = system: OVCAR-3 ovarian
HS 578T breast = system: HS 578T breast
NCI/ADR-RES ovarian = system: NCI/ADR-RES ovarian

Measured: growth

O=[N+]([O-])c1ccc(/C=C/c2nc3ccccc3n3c(=S)[nH]nc23)cc1
inactive: SK-MEL-2 melanoma 86.3% | EKVX NSCLC 70.7% | SN12C renal 71.1% | UO-31 renal 47.7% | TK-10 renal 127% | ACHN renal 72.7% | CAKI-1 renal 75.2% | A498 renal 91.9% | CCRF-CEM leukemia 69.8% | MOLT-4 leukemia 75.5% | SR leukemia 71.6% | RPMI-8226 leukemia 56.5% | OVCAR-8 ovarian 83% | OVCAR-5 ovarian 89.1% | OVCAR-4 ovarian 82.5% | SK-OV-3 ovarian 105% | IGROV1 ovarian 78.3% | OVCAR-3 ovarian 69.9% | HS 578T breast 75.7% | NCI/ADR-RES ovarian 85.2%

OCC1(CCCc2ccccc2)CCCN(c2nccc3ccccc23)C1 (stereo not given)
active: RPMI-8226 leukemia 5.11%
inactive: SK-MEL-2 melanoma 30.7% | EKVX NSCLC 23.4% | SN12C renal 44.4% | UO-31 renal 26.9% | TK-10 renal 50.1% | ACHN renal 51.8% | CAKI-1 renal 38.6% | A498 renal 63.3% | CCRF-CEM leukemia 49.2% | MOLT-4 leukemia 32.3% | SR leukemia 12.1% | OVCAR-8 ovarian 23.1% | OVCAR-5 ovarian 62.4% | OVCAR-4 ovarian 32.8% | SK-OV-3 ovarian 57.7% | IGROV1 ovarian 62.2% | OVCAR-3 ovarian 45.6% | HS 578T breast 42% | NCI/ADR-RES ovarian 11.8%

COc1cc(/C=C/C(=O)c2ccc(C)cc2)ccc1Oc1nc(Nc2ccc(F)cc2)nc(N(C)C)n1
active: ACHN renal 3.65% | MOLT-4 leukemia 9.34% | SR leukemia 3.88% | RPMI-8226 leukemia -1.89%
inactive: SK-MEL-2 melanoma 44.9% | EKVX NSCLC 60.6% | SN12C renal 17.4% | UO-31 renal 36.2% | TK-10 renal 77.3% | CAKI-1 renal 35.6% | A498 renal 66.3% | CCRF-CEM leukemia 17% | OVCAR-8 ovarian 38% | OVCAR-5 ovarian 79.1% | OVCAR-4 ovarian 39.4% | SK-OV-3 ovarian 79.4% | IGROV1 ovarian 57.8% | OVCAR-3 ovarian 52.4% | HS 578T breast 41.7% | NCI/ADR-RES ovarian 38.1%

C#C[C@]1(O)CC[C@H]2[C@@H]3CC=C4c5sc(-c6ccc([N+](=O)[O-])cc6)nc5CC[C@]4(C)[C@H]3CC[C@@]21C
active: SK-MEL-2 melanoma -42.8% | EKVX NSCLC -61.6% | UO-31 renal -44.8% | ACHN renal 3.11% | A498 renal 6.18% | CCRF-CEM leukemia 9.17% | SR leukemia 1.72% | RPMI-8226 leukemia -10.7% | OVCAR-3 ovarian -25.2%
inactive: SN12C renal 57% | TK-10 renal 52% | CAKI-1 renal 23.1% | MOLT-4 leukemia 10% | OVCAR-8 ovarian 11.3% | OVCAR-5 ovarian 12.5% | OVCAR-4 ovarian 46.5% | SK-OV-3 ovarian 53% | IGROV1 ovarian 26.4% | HS 578T breast 29.6% | NCI/ADR-RES ovarian 25.7%

Cc1ccc([C@H]2C(C(=O)c3ccc(Cl)cc3)C3(N[C@@H]2c2ccccc2)C(=O)Nc2ccccc23)cc1 (stereo not given in full)
inactive: SK-MEL-2 melanoma 15.6% | EKVX NSCLC 29.6% | UO-31 renal 17.7% | TK-10 renal 40.8% | ACHN renal 22.5% | CAKI-1 renal 32% | A498 renal 75.5% | CCRF-CEM leukemia 14.7% | SR leukemia 23.3% | OVCAR-8 ovarian 66% | OVCAR-5 ovarian 52.2% | OVCAR-4 ovarian 49.4% | SK-OV-3 ovarian 53.2% | IGROV1 ovarian 59.4% | OVCAR-3 ovarian 37.3% | HS 578T breast 60.3% | NCI/ADR-RES ovarian 35.4%
active: SN12C renal 4.19% | MOLT-4 leukemia -26.6% | RPMI-8226 leukemia 6.4%

COc1cc(C2CC(c3ccc(S(=O)(=O)NCCNc4nc(Nc5ccc(F)cc5)nc(N(C)C)n4)cc3)=Nc3c(N)nc(N)nc3N2)cc(OC)c1OC (stereo not given)
inactive: SK-MEL-2 melanoma 90.8% | EKVX NSCLC 87.3% | SN12C renal 83.9% | UO-31 renal 86.1% | TK-10 renal 95.4% | ACHN renal 96.8% | CAKI-1 renal 90.4% | A498 renal 86.8% | CCRF-CEM leukemia 33.8% | MOLT-4 leukemia 34.4% | SR leukemia 36.1% | RPMI-8226 leukemia 24.8% | OVCAR-8 ovarian 93.1% | OVCAR-5 ovarian 98.4% | OVCAR-4 ovarian 85.6% | SK-OV-3 ovarian 110% | IGROV1 ovarian 81.7% | OVCAR-3 ovarian 93.6% | HS 578T breast 76.5% | NCI/ADR-RES ovarian 95.6%

COc1ccc2oc3c4[nH]c5ccccc5c4c4c(c3c2c1)C(=O)N(C(=O)OC(C)(C)C)C4=O
active: SK-MEL-2 melanoma -46.8% | EKVX NSCLC -18.9% | SN12C renal -19.3% | UO-31 renal -12.8% | TK-10 renal -11% | ACHN renal -22.3% | CAKI-1 renal -15.3% | A498 renal -10.9% | CCRF-CEM leukemia 6.52% | MOLT-4 leukemia -28.4% | SR leukemia -5.86% | RPMI-8226 leukemia -10.4% | OVCAR-8 ovarian -20.1% | OVCAR-5 ovarian 6.78% | OVCAR-4 ovarian -6.75% | SK-OV-3 ovarian -25.3% | IGROV1 ovarian -1.25% | OVCAR-3 ovarian -33.7% | HS 578T breast -1.85% | NCI/ADR-RES ovarian -17.9%

CCOC(=O)/C=C/c1cccc2c1C(=O)NC(C)(c1cc3cc(Cl)ccc3oc1=O)N2 (stereo not given)
inactive: EKVX NSCLC 31.8% | SN12C renal 31.5% | UO-31 renal 11.7% | TK-10 renal 46.2% | ACHN renal 10% | CAKI-1 renal 10.5% | A498 renal 30.3% | CCRF-CEM leukemia 37.4% | RPMI-8226 leukemia 17.7% | OVCAR-8 ovarian 39.1% | OVCAR-5 ovarian 50.4% | OVCAR-4 ovarian 36.7% | IGROV1 ovarian 13% | OVCAR-3 ovarian 34.4% | HS 578T breast 41% | NCI/ADR-RES ovarian 22.7%
active: SK-MEL-2 melanoma 7.1% | MOLT-4 leukemia 4.75% | SR leukemia 1.88% | SK-OV-3 ovarian -0.634%

O=C(/C=C/Nc1ccc(Cl)cc1)c1ccc2c(c1)Nc1ccccc1S2
active: OVCAR-4 ovarian 2.72% | HS 578T breast 8.24%
inactive: SK-MEL-2 melanoma 55.1% | EKVX NSCLC 55.8% | SN12C renal 61.8% | UO-31 renal 36.1% | TK-10 renal 72% | ACHN renal 30.7% | CAKI-1 renal 38.3% | A498 renal 108% | CCRF-CEM leukemia 81.1% | MOLT-4 leukemia 66.2% | SR leukemia 58.1% | RPMI-8226 leukemia 62.3% | OVCAR-8 ovarian 12.4% | OVCAR-5 ovarian 83.4% | SK-OV-3 ovarian 20.7% | IGROV1 ovarian 39.5% | OVCAR-3 ovarian 61.5% | NCI/ADR-RES ovarian 25.7%

O=C(COc1ccc(NC(=O)Nc2ccc(Cl)c(Cl)c2)cc1)N=Nc1c(O)[nH]c2ccc(Cl)cc12
inactive: UO-31 renal 56.8% | ACHN renal 20.9% | NCI/ADR-RES ovarian 85.2%
active: SK-MEL-2 melanoma -64.9% | EKVX NSCLC 7.69% | SN12C renal -30.4% | TK-10 renal 1.73% | CAKI-1 renal -5.97% | A498 renal -32.4% | CCRF-CEM leukemia 8.9% | MOLT-4 leukemia -1.42% | SR leukemia 3.93% | RPMI-8226 leukemia 6.94% | OVCAR-8 ovarian -48.4% | OVCAR-5 ovarian -28% | OVCAR-4 ovarian -16.6% | SK-OV-3 ovarian -22.2% | IGROV1 ovarian -48.6% | OVCAR-3 ovarian -81.7% | HS 578T breast -13.7%

Cc1nc(Nc2ccccn2)sc1C(=O)CC(SCC(=O)Nc1ccc(Cl)cc1)c1ccccc1F (stereo not given)
active: SK-MEL-2 melanoma -27.1% | SN12C renal -15.1% | TK-10 renal 6.79% | RPMI-8226 leukemia 7.34% | OVCAR-8 ovarian -35.8% | OVCAR-5 ovarian -41.2% | SK-OV-3 ovarian 8.74% | OVCAR-3 ovarian -13.5% | HS 578T breast 4.29% | NCI/ADR-RES ovarian -18%
inactive: EKVX NSCLC 36.5% | UO-31 renal 30.3% | ACHN renal 24.6% | CAKI-1 renal 15.3% | A498 renal 45.3% | CCRF-CEM leukemia 12.4% | MOLT-4 leukemia 23.7% | SR leukemia 12.6% | OVCAR-4 ovarian 42.5% | IGROV1 ovarian 20.4%

COc1cc2oc(-c3cccc(C(=O)Nc4cccc([N+](=O)[O-])c4)c3)cc(=O)c2c(OC)c1OC
active: SK-MEL-2 melanoma -0.125% | UO-31 renal 0.82% | CAKI-1 renal 8.83% | A498 renal 3.68% | OVCAR-8 ovarian 5.89% | OVCAR-4 ovarian -6.32% | SK-OV-3 ovarian -9.46% | HS 578T breast -5.03% | NCI/ADR-RES ovarian -18.2%
inactive: EKVX NSCLC 41.6% | SN12C renal 25.8% | TK-10 renal 37.2% | ACHN renal 16.2% | CCRF-CEM leukemia 84.1% | MOLT-4 leukemia 64.6% | SR leukemia 55% | RPMI-8226 leukemia 68.9% | OVCAR-5 ovarian 83.5% | IGROV1 ovarian 22.1% | OVCAR-3 ovarian 26.7%

Brc1ccc(N/N=C/c2c[nH]c3ccc(Br)cc23)nc1
active: SK-MEL-2 melanoma -57% | EKVX NSCLC -11.8% | SN12C renal -22.6% | UO-31 renal -18.7% | TK-10 renal -16.8% | ACHN renal -22.8% | CAKI-1 renal -24.4% | A498 renal -21.3% | CCRF-CEM leukemia -37.7% | MOLT-4 leukemia -35% | SR leukemia -26.2% | RPMI-8226 leukemia -17.2% | OVCAR-8 ovarian 3.48% | OVCAR-5 ovarian -25.8% | SK-OV-3 ovarian -12.7% | IGROV1 ovarian -25.6% | OVCAR-3 ovarian -2.41% | HS 578T breast -17.2% | NCI/ADR-RES ovarian -24.5%
inactive: OVCAR-4 ovarian 19.6%

Cn1cc(-c2cc(N)n3nc(-c4cn(C)c5ccccc45)cc3n2)c2cc(Br)ccc21
active: SK-MEL-2 melanoma -84.5% | EKVX NSCLC -22.1% | SN12C renal -43.9% | UO-31 renal -84.2% | TK-10 renal -27.8% | ACHN renal -31.7% | CAKI-1 renal -75.3% | A498 renal -26.3% | CCRF-CEM leukemia -4.52% | MOLT-4 leukemia -0.0957% | SR leukemia 7.44% | RPMI-8226 leukemia 0.257% | OVCAR-8 ovarian -91.9% | OVCAR-5 ovarian 5.47% | OVCAR-4 ovarian -25.6% | IGROV1 ovarian -3.64% | OVCAR-3 ovarian -46.3% | HS 578T breast -7.42% | NCI/ADR-RES ovarian -13.9%
inactive: SK-OV-3 ovarian 38.9%

Cc1nc(Nc2ncc(C(=O)Nc3c(C)cccc3Cl)s2)cc(N2CCN(CCCNC(=O)COc3ccc(C4CCC(=O)NC4=O)cc3)CC2)n1 (stereo not given)
inactive: SK-MEL-2 melanoma 109% | EKVX NSCLC 58.6% | SN12C renal 25.2% | UO-31 renal 38.4% | CCRF-CEM leukemia 95.1% | MOLT-4 leukemia 48.9% | SR leukemia 20% | RPMI-8226 leukemia 76.4% | OVCAR-8 ovarian 34% | OVCAR-5 ovarian 26.3% | OVCAR-4 ovarian 85.8% | OVCAR-3 ovarian 72% | NCI/ADR-RES ovarian 106%
active: TK-10 renal -7.44% | ACHN renal 8.27% | CAKI-1 renal -30.7% | A498 renal 7.95% | SK-OV-3 ovarian -17.9% | IGROV1 ovarian -45.2% | HS 578T breast -16%
